According to PubChem BioAssay AID651640 (Broad Institute, 2012):
About 6,000 (1.7%) of roughly 350,000 compounds were called active. Another 5% or so got no clear call; they are omitted. The sample as a whole holds a higher share of actives than the screen did. Unmarked numbers belong to inactive results. Cut-off read from the data, not from the text of the source: active = CPE inhibition above about 20% (passing the limit was not always enough); inconclusive = no clear call, values can overlap the other calls; tested in BHK-21 cells.

Assay: inhibitors of DENV2 cytopathic effect, primary screen, cell-based, plate reader, single concentration (AID 651640);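 note: 0% = median of neutral control wells and 100% = median of positive control wells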
Settings: DENV2-infected cells, cytopathic effect rescue, at 9.99 µM, hits give high values

SMILES	CPE inhibition
CN(C)C(=O)C[C@@H]1C=C[C@H](NC(=O)Nc2cccc(F)c2)[C@H](CO)O1	-10%
N#Cc1c(-c2ccccc2)nc(SCc2cccc(C(F)(F)F)c2)[nH]c1=O	-3.77%
C[C@@H]1CCCCO[C@@H](CN(C)S(C)(=O)=O)[C@@H](C)CN([C@@H](C)CO)C(=O)c2cc(NS(=O)(=O)c3ccc(Cl)cc3)ccc2O1	-9.73%
CC(C)NC(=O)Nc1cccc2c1O[C@@H](CN(C)Cc1ccc(C(=O)O)cc1)[C@@H](C)CN([C@H](C)CO)C2=O	-5.2%
COCC(=O)N(C)C[C@H]1Oc2cc(C#CC(C)C)ccc2S(=O)(=O)N([C@H](C)CO)C[C@@H]1C	-1.85%
CO[C@@H]1CN(C)C(=O)c2cc(NC(=O)c3ccccc3)ccc2OC[C@@H](C)N(C(C)=O)C[C@@H]1C	-5.72%
Cc1noc(C)c1NC(=O)N(C)C[C@@H]1Oc2c(NC(=O)CCCCCC(=O)Nc3ccccc3N)cccc2C(=O)N([C@H](C)CO)C[C@@H]1C	57.6% (active)
CO[C@@H]1CN(C)C(=O)c2cc(NC(=O)c3ccc4c(c3)OCO4)ccc2OC[C@H](C)N(CCC(F)(F)F)C[C@H]1C	2.23%
COc1ccccc1-c1sc2ccccc2c1C#CC1(O)CCCCC1	-3.75%
Cc1cccc(C)c1OCCN1CCOCC1	5.93%
C[C@H]1CN([C@@H](C)CO)C(=O)c2ccccc2-c2ccccc2CO[C@H]1CN(C)S(=O)(=O)c1ccccc1C#N	-1.68%
O=S(=O)(N[C@@H]1CC[C@@H](CCn2cc(-c3ccccn3)nn2)O[C@@H]1CO)c1cccc(Cl)c1	14.3%
Clc1ccc(-c2csc(-c3ccncc3)n2)cc1	2.38%
COc1ccccc1NC(=O)N1CC(=O)N2[C@H](CO)[C@H](c3ccc(C#Cc4ccccc4)cc3)[C@H]2C1	8.69%
C[C@H]1CN([C@@H](C)CO)C(=O)Cc2cc(NC(=O)Nc3cccc4ccccc34)ccc2O[C@H]1CN(C)CC1CC1	2.69%
C=CCn1cc(-c2cccc(C(F)(F)F)c2)cc(C#N)c1=O	-0.13%
CN1OC[C@@H]2CN(C(=O)c3ccc(-c4ccccc4)cc3)[C@H](c3ccc(-c4cccc(F)c4)cc3)C[C@@H]21	-4.1%
CN(C)CC(=O)N1CC2(C1)[C@H](c1ccccc1)[C@@H](CO)N2C(=O)C1CCCCC1	-1.45%
COCCNC(=O)[C@H]1[C@H](CO)[C@H]2Cn3c(ccc(-c4ccccc4F)c3=O)[C@H]2N1C(=O)C1CCC1	-1.96%
COc1ccc(-c2cc(NC=O)c3ncc(-c4cccc(C(=O)N(C)C)c4)n3c2)c(OC)c1	-8.87%
CCCNC(=O)N1CCC2(CC1)CN(Cc1ccccc1)[C@H](CO)c1[nH]c3cc(OC)ccc3c12	8.24%
C[C@@H]1CCCCO[C@@H](CN(C)S(=O)(=O)c2cn(C)cn2)[C@H](C)CN([C@H](C)CO)C(=O)c2cc(NS(=O)(=O)c3ccc(Cl)cc3)ccc2O1	3.2%
CN(Cc1cccc2ncccc12)C(=O)CC1C(=O)NCCN1Cc1ccc(F)cc1 (stereo unspecified)	2.99%

SMILES	CPE inhibition
C/C=C/c1ccc([C@H]2[C@@H](CO)N[C@@H]2CN(CC)C(=O)CN2CCOCC2)cc1	-9.22%
Cc1ccccc1NC(=O)Cc1nc(COC(=O)CNC(=O)c2ccc(Cl)cc2Cl)cs1	-7.77%
C[C@@H]1CCCCO[C@H](CN(C)C(=O)NC2CCCCC2)[C@H](C)CN([C@H](C)CO)C(=O)c2cc(NC(=O)Nc3ccc(F)cc3)ccc2O1	-5.97%
CO[C@H](CN(C)S(=O)(=O)c1ccc(C)cc1)[C@@H](C)CN(Cc1ccccc1Cl)[C@@H](C)CO	-6.58%
COc1ccc(S(=O)(=O)Nc2cccc3c2O[C@H](CN(C)C(=O)NC(C)C)[C@H](C)CN([C@H](C)CO)C3=O)cc1	-8.19%
C[C@H](CO)N1C[C@H](C)[C@H](CN(C)S(=O)(=O)c2ccccc2)Oc2c(NC(=O)Nc3ccccc3)cccc2C1=O	-3.55%
C[C@H](O)C#Cc1cnc2c(c1)C(=O)N([C@H](C)CO)C[C@H](C)[C@@H](CN(C)C(=O)Nc1ccc(F)cc1)O2	8.69%
C[C@H]1CN([C@@H](C)CO)C(=O)c2cccc(NC(=O)Nc3cccc4ccccc34)c2O[C@@H]1CN(C)C(=O)NC1CCCCC1	43.8% (active)
COc1ccc(C2(C)NC(=O)N(CC(=O)c3ccc4c(c3)OCO4)C2=O)cc1 (stereo unspecified)	53.4% (active)
C[C@@H]1CN([C@H](C)CO)S(=O)(=O)c2ccc(C3=CCCC3)cc2O[C@H]1CN(C)C(=O)Nc1ccc2c(c1)OCO2	21.4% (active)
CC(C)NC(=O)NCC[C@H]1CC[C@@H](NS(=O)(=O)c2ccc(Oc3ccccc3)cc2)[C@@H](CO)O1	-1.61%
COc1ccc(NC(=O)Nc2ccc3c(c2)C(=O)N([C@@H](C)CO)C[C@H](C)[C@@H](CN(C)Cc2ccc4c(c2)OCO4)O3)cc1	31.5% (active)
Cc1ccccc1NC(=O)Cc1nc(COC(=O)C(C)(C)Oc2ccc(Cl)cc2)cs1	45.3% (active)
Cc1noc(C)c1NC(=O)N(C)C[C@H]1Oc2ccc(NS(=O)(=O)c3ccc(Cl)cc3)cc2CC(=O)N([C@H](C)CO)C[C@@H]1C	-8.56%
COc1ccc(C#Cc2cnc3c(c2)C(=O)N([C@@H](C)CO)C[C@H](C)[C@@H](CN(C)C(C)=O)O3)cc1	2.83%
C=C1C(=O)[C@]23C[C@H]1CCC2[C@@]1(C)C(C[C@@H]3O)[C@](C)(C(=O)O)CC[C@@H]1O (stereo partly specified)	74.8% (active)
COC(=O)[C@@]1(CCS(=O)(=O)c2ccccc2)N=C(c2ccc(OCCCO)cc2)O[C@H]1c1ccccc1N=[N+]=[N-]	-1.34%
C[C@H](CO)N1C[C@H](C)[C@H](CN(C)Cc2ccc(C(=O)O)cc2)Oc2ccc(NS(=O)(=O)c3cn(C)cn3)cc2CC1=O	-5.77%
CCCCNc1c(-c2ccc(OC)c(Sc3ccc(OC)cc3)c2)nc2ccc(Cl)cn12	30.7% (active)
CN(C)CC(=O)N[C@@H]1CC[C@H](CCn2cc(C3CCCC3)nn2)O[C@H]1CO	77.7% (active)
CN1C(=O)c2cc(NC(=O)c3cnccn3)ccc2OC[C@@H]2O[C@H](CC(=O)O)CC[C@@H]21	0.738%
C[C@@H]1CN([C@H](C)CO)C(=O)c2cc(-c3ccccc3F)cnc2O[C@H]1CN(C)C(=O)CN(C)C	-0.853%
O=C(C[C@@H]1C[C@H]2c3cc(NC(=O)NC4CCCCC4)ccc3O[C@H]2[C@H](CO)O1)NCc1ccncc1	-3.13%
